# In PubChem BioAssay (EPA / NIEHS):
# Records with an inconclusive call do not appear. Activity calls are given as the source filed them. How the source made its calls, unless noted: active means hit-call score of the fitted dose curve at least 0.9, where 1 is the maximum; inactive means score below 0.9.
# Columns and labels:
# [1] = test system: Brachyury (BRA) Protein Expression, TBXT (gene 6862); assay: CCTE_Deisenroth_DEVTOX-GLR_Endo_BRA: CCTE's DevTox GLR-Endo Assay Evaluation of Brachyury (BRA) Protein Expression, Deisenroth Lab (AID 2284417)
# How it was run: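 Read-out: BRA+ cell count divided by total cell count by high-content imaging (5 fields per well), expressed relative to 0.2% DMSO solvent control. RUES2-GLR cells dosed twice over a 48 h differentiation; concentrations 1 nM - 200 uM.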
# [2] = CCTE_Deisenroth_DEVTOX-GLR_Endo_CellCount: Viability Assessment in CCTE's DevTox GLR-Endo Assay, Deisenroth Lab (AID 2284420)
# How it was run: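 RUES2-GLR human pluripotent cells seeded 24 h, then differentiated 48 h with two chemical exposures at 24 h intervals (10-point, 1 nM - 200 uM). Fixed, nuclear-stained, imaged; nuclei counts give % change in cell count versus 0.2% DMSO.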
# [3] = test system: SRY-box transcription factor 17 (SOX17) Protein Expression, Deisenroth Lab, SOX17 (gene 64321); assay: CCTE_Deisenroth_DEVTOX-GLR_Pluri_SOX17: CCTE's DevTox GLR-Pluri Assay Evaluation of SRY-box transcription factor 17 (SOX17) Protein Expression, Deisenroth Lab (AID 2284427; active means hit-call score of the fitted dose curve at least 0.9, where 1 is the maximum)
# How it was run: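 RUES2-GLR human pluripotent cells were seeded 24 h, then differentiated 48 h in defined media with two chemical exposures 24 h apart (10-point series, 1 nM - 200 uM). Fixed, nuclear-stained cells were imaged; %SOX17+ cells minus 0.2% DMSO control reported.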
# [4] = test system: SRY-box transcription factor 2 (SOX2) Protein Expression, Deisenroth Lab, SOX2 (gene 6657); assay: CCTE_Deisenroth_DEVTOX-GLR_Pluri_SOX2: CCTE's DevTox GLR-Pluri Assay Evaluation of SRY-box transcription factor 2 (SOX2) Protein Expression, Deisenroth Lab (AID 2284428)
# How it was run: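 Human pluripotent RUES2-GLR cells were seeded 24 h, then differentiated 48 h in defined media with two chemical doses at 24-h intervals (10-point, 1 nM–200 uM). Nuclear-stained cells were imaged; SOX2+ cells/cell count gave percent change versus 0.2% DMSO control.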
# [5] = test system: Brachyury (BRA) Protein Expression, Deisenroth Lab, TBXT (gene 6862); assay: CCTE_Deisenroth_DEVTOX-GLR_Pluri_BRA: CCTE's DevTox GLR-Pluri Assay Evaluation of Brachyury (BRA) Protein Expression, Deisenroth Lab (AID 2284429; active means hit-call score of the fitted dose curve at least 0.9, where 1 is the maximum)
# Protocol: CCTE_Deisenroth_DEVTOX-GLR_Pluri assay is a cell-based, multiplex-readout assay that uses RUES2-GLR, a human pluripotent cell line, with measurements taken at 48 hours after chemical dosing in a 384-well microplateCCTE_Deisenroth_DEVTOX-GLR_Pluri_BRA is 1 of 4 assay components calculated from the CCTE_Deisenroth_DEVTOX-GLR_Pluri assay and it measures an the percentage of cells in an mesoderm state. Using a type of inducible fluorescent protein reporter, gain-of-signal activity can be used to understand changes in gene expression with fluorescent microscopy. The percentage of BRA+ cells are determined by calculating the number of BRA+ cells divided by the cell count. To generalize the intended target to other relatable targets, this assay component is annotated to the transcription factor intended target family, where the subfamily is T-box protein.Data from the assay component CCTE_Deisenroth_DEVTOX-GLR_Pluri_BRA was analyzed as 1 assay endpoint. The endpoint is the percent BRA+ cell population minus the 0.2% DMSO control in the CCTE_Deisenroth_DEVTOX-GLR_Pluri assay. Furthermore, this assay endpoint can be referred to as a secondary readout, because this assay has produced multiple assay endpoints where this one serves as a measure of mesoderm differentiation.
# All assay protocols are aligned to the DevTox GLR-Endo assay workflow. Cells are seeded into 384-well microplates for 24 hours prior to initiating differentiation in defined media for a total duration of 48 hours. A total of two chemical exposures are administered in 24-hour intervals during the 48-hour differentiation period. At the assay termination point, cells are fixed and stained with a fluorescent dye demarcating the nucleus. High-content imaging is used to acquire brightfield and fluorescent channel images across 5 fields per well. Cell identification and mean biomarker fluorescence intensities are calculated with image analysis software to determine the total cell counts for viability assessment and the biomarker expression frequency for each lineage-dependent assay. A typical experimental design tests a 10-point concentration series (1 nM - 200 uM) for 28 compounds in single technical replicate. Assay plate controls include non-differentiated pluripotent cells (baseline control), lineage-specific differentiated cells (differentiation control), and DMSO solvent exposed differentiated cells (solvent control). Experiments typically comprise a minimum of four experimental replicates (n=4).
# [6] = CCTE_Deisenroth_DEVTOX-GLR_Pluri_CellCount: Viability Assessment in CCTE's DevTox GLR-Pluri Assay Evaluation of Total Cell Counts, Deisenroth Lab (AID 2284430)
# How it was run: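 Cytotoxicity readout: fluorescent nuclei counts by high-content imaging, expressed as percent change relative to 0.2% DMSO. Human RUES2-GLR pluripotent line differentiated 48 h, dosed twice at 24-h intervals across 1 nM - 200 uM (10 points).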
# TTR (gene 7276) = assay: CCTE_GLTED_hTTR_0.125uM: CCTE's human Transthyretin (hTTR) Inhibition Assay, with 0.125uM TTR, Great Lakes Toxicology and Ecology Division (GLTED) Lab (AID 2284431);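 further: hits lower the fluorescence signal relative to DMSO baseline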
# How it was run: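 Cell-free displacement of the fluorescent probe ANSA from human TTR (0.125uM) after 2 h incubation with test chemical. Fluorescence read at 380 nm excitation/475 nm emission; loss of signal fitted relative to DMSO baseline.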
structure (smiles),measurement,setting,value
Nc1ccn([C@@H]2O[C@H](CO)[C@@H](O)[C@@H]2O)c(=O)n1,AC50,[1],4.91 µM (active)
same,AC50,[2],0.259 µM (active)
same,AC50,[3],1.68 µM (active)
same,AC50,[4],0.244 µM (active)
same,AC50,[5],1.74 µM (active)
same,AC50,[6],0.234 µM (active)
CCc1ccc(O)c(C(C)(C)C)c1,AC50,TTR (gene 7276),12.4 µM (active)
O=S(=O)(O)c1ccc(N=Nc2c(O)ccc3cc(S(=O)(=O)O)ccc23)cc1,AC50,TTR (gene 7276),17.1 µM (active)
NC(=O)N1c2ccccc2C=Cc2ccccc21,outcome,[1],inactive
same,AC50,[2],63.4 µM (active)
same,AC50,[3],64.8 µM (active)
same,AC50,[4],23 µM (active)
same,AC50,[5],47 µM (active)
same,outcome,[6],inactive
NNC(=O)c1ccncc1,outcome,[1],inactive
same,outcome,[2],inactive
same,outcome,[3],inactive
same,outcome,[4],inactive
same,outcome,[5],inactive
same,outcome,[6],inactive
C=CCc1cc(S(=O)(=O)c2ccc(O)c(CC=C)c2)ccc1O,AC50,TTR (gene 7276),1.67 µM (active)
CCCC(CCC)C(=O)O,outcome,[1],inactive
same,outcome,[2],inactive
same,outcome,[3],inactive
same,outcome,[4],inactive
same,outcome,[5],inactive
same,outcome,[6],inactive
